MEKK3 PB1 HTS: MEKK3-MEK5 PB1 interaction, increase or decrease; bead-based flow cytometry, Alexa488-MEK5 binding to MEKK3; actives lie on both sides; 0 = blocked by unlabeled MEK5, 100 = vehicle; binding response (% of control), % at 10 µM; 1.4% of 290,000 active; AID 1529;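 active means binding response more than 3 SD above or below the average of its plate-row segment, actives on both sides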;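 further: Alexa488 bead fluorescence after subtracting the streptavidin-only scavenger bead signal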
Target sequence (Q99759 whole entry, looked up): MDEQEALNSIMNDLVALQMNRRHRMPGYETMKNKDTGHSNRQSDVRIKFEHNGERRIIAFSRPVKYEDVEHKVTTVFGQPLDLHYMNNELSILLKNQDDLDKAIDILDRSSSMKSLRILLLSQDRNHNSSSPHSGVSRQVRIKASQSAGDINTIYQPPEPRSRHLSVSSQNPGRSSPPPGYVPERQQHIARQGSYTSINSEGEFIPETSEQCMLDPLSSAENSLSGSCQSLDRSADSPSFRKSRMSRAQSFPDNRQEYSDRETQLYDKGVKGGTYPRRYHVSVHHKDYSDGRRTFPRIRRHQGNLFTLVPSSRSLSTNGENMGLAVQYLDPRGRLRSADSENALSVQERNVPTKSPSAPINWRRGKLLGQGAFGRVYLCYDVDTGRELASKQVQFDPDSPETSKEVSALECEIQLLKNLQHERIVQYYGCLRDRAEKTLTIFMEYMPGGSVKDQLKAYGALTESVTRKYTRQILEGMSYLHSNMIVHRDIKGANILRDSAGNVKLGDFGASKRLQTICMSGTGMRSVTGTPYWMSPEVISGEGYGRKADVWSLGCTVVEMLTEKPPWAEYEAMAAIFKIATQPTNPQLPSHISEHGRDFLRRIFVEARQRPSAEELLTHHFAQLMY
UBC13 polyUb: human UBC13 polyubiquitination inhibition; P61088; UBC13 polyubiquitin chain formation, TR-FRET; inhibition, % at 20 µM; 0.47% of 330,000 active; in the data active means inhibition above about 45%, passing the limit was not always enough
Rce1 inhib: yeast Ras-converting enzyme inhibition; Q03530; yeast membranes, quenched prenylated peptide cleavage fluorescence; calls only; 0.27% of 290,000 active;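 active means fall in fluorescence gain of 50% or more versus controls, with final raw signal at or below 3038400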
MEKK2wt PB1 HTS: raises or lowers MEK5 binding to wildtype human MEKK2 PB1 domain | Q9Y2U5 | binding response (% of control), % at 10 µM | 1.1% of 290,000 active | bead flow cytometry, Alexa488-MEK5 binding to MEKK2 WT; actives lie on both sides; in the data active means binding response below about 67% or above about 130%
MEKK2 mut-MEK5: signal of MEK5 binding to mutant human MEKK2 PB1 domain | percent response, % at 10 µM | 0.35% of 290,000 active | bead flow cytometry, Alexa488-MEK5 binding to MEKK2 mutant; in the data active means percent response above about 24%, passing the limit was not always enough
MEKK2wt confirm: raises or lowers MEK5 binding to wildtype human MEKK2, retest; binding response (% of control), % at 10 µM; shares compounds with MEKK3 PB1 HTS; bead flow cytometry, Alexa488-MEK5 binding to MEKK2 WT; actives lie on both sides; 2.4% of 5,900 active; in the data active means binding response below about 16% or above about 210%; inactive means in between
MEKK2mut-MEK5: signal of MEK5 binding to mutant human MEKK2, retest | shares compounds with MEKK3 PB1 HTS | bead flow cytometry, Alexa488-MEK5 binding to MEKK2 mutant | percent response, % at 10 µM | 2% of 5,900 active | AID 1893; in the data active means percent response mostly above about 71%, no sharp cut-off; inactive means mostly below about 38%;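 further: higher means compound restores mutant binding toward wildtype level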
MEKK3-MEK5 inh: confirmation of inhibitors of MEK5 binding to human MEKK3. shares compounds with MEKK3 PB1 HTS. binding response (% of control), % at 10 µM. 1.8% of 5,900 active. bead flow cytometry, Alexa488-MEK5 binding to MEKK3; stronger effect = lower value;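 active means binding response below 72% of control, or above a set upper limit, though filed actives all read lower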
Hits are given with their value; n = inactive; x = no result given; [ ] = another dose, or the depositor's remark. Sampled rows, rich in hits. Any-hit rate of the full collection: about 2.5%.

SMILES	MEKK3 PB1 HTS	UBC13 polyUb	Rce1 inhib	MEKK2wt PB1 HTS	MEKK2 mut-MEK5	MEKK2wt confirm	MEKK2mut-MEK5	MEKK3-MEK5 inh
CCCCNC(=S)Nc1ccc(C(F)(F)F)cc1	75.0[inhibitor]	n	n	n	n	n	n	n
COc1cccc(-c2nc(CS(=O)(=O)CC(=O)N3CCN(C)CC3)c(C)o2)c1	n	n	n	n	n	x	x	x
CCOC(=O)N1CCN(C(=O)CSc2nc(-c3cccc(C)c3)ns2)CC1	147	n	n	134	n	n	n	n
Cc1nn(C)cc1/C=C(/C#N)C(N)=O	149	n	n	n	n	n	n	n
C#CCOCCOCCOCCNc1nc(N2CCN(C(=O)[C@H]([C@@H](C)CC)n3cc([C@@H](N)CC(C)C)nn3)CC2)nc(N2CCN(C(=O)[C@H](Cc3cc4ccccc4[nH]3)n3cc([C@@H](N)C(C)CC)nn3)CC2)n1 (stereo partly specified)	n	81	n	184	37	227	90	n
Cn1c(=O)n(C)c2cc(S(=O)(=O)NCCOCCO)ccc21	2.0[inhibitor]	n	n	-1.0[inhibitor]	n	n	n	n
O=C(CC1NCCN(Cc2ccccc2)C1=O)Nc1ccccc1 (stereo unspecified)	n	n	n	n	n	x	x	x
Cn1c(NC(=O)c2ccc(C(C)(C)C)cc2)cc(=O)n(C)c1=O	n	n	x	n	n	x	x	x
COc1ccc(-c2oc3c(CC=C(C)C)c(O[C@@H]4O[C@H](CO)[C@@H](O)[C@H](O)[C@H]4O)cc(O)c3c(=O)c2O[C@@H]2O[C@@H](C)[C@H](O)[C@@H](O)[C@H]2O)cc1	n	n	n	n	n	x	x	x
COc1cccc(-c2nc(CS(=O)(=O)CC(=O)N3CCc4ccccc4C3)c(C)o2)c1	1.0[inhibitor]	n	n	-3.0[inhibitor]	n	n	n	n
O=C(CNC(=O)c1ccc(Cl)cc1Cl)OCn1nnc2ccccc2c1=O	x	n	n	x	x	x	x	x
OC(CNCCc1ccccc1)COc1ccc(OCC(O)CNCCc2ccccc2)cc1 (stereo unspecified)	n	n	n	172	n	n	n	n
O=[N+]([O-])c1cc(C(F)(F)F)ccc1NCCCCNS(=O)(=O)c1ccc(Cl)cc1	n	n	n	n	n	x	x	x
Cc1nc(NC(=O)CSc2nnc(-c3ccncc3)n2C)sc1C	n	n	n	n	n	x	x	x
O=C(Cn1cc(C(=O)c2ccco2)c2ccccc21)NC1CCCC1	n	n	n	n	n	x	x	x
CN(Cc1nc(Cc2cccc(C(F)(F)F)c2)no1)C1CC(C)(C)NC(C)(C)C1	n	n	n	n	n	x	x	x
Cc1ccccc1OCC(=O)Nc1ccc(N2CCN(C)CC2)c(Cl)c1	n	n	n	n	n	x	x	x
O=C(Cn1[nH]c(=O)c2ccccc2c1=O)NNC(=O)c1ccccc1	n	n	n	n	n	x	x	x
COc1ccc(-c2csc(N(CCCN(C)C)C(=O)c3ccccc3F)n2)cc1	n	n	n	n	n	x	x	x
CN(CC(=O)Nc1ccc(F)cc1)C(=O)c1ccc(OCc2ccccc2)cc1	x	n	x	x	x	x	x	x
CN(C)CCCN(C(=O)c1cccs1)c1nc(-c2ccccc2)cs1	n	n	x	147	n	n	n	n
C/C(=N/Nc1ccc([N+](=O)[O-])cc1)c1ccc(C)cc1C	n	n	n	148	n	n	n	n
CCC(=O)N1CCc2cc(Br)cc(S(=O)(=O)NCCN3CCCCC3CC)c21 (stereo unspecified)	57[inhibitor]	n	x	n	n	n	n	n
O=c1oc2ccc3ccccc3c2c2c1SC(C(F)(F)F)C2 (stereo unspecified)	124.0	n	n	n	n	n	n	n
N#Cc1ccsc1NC(=O)CN1CCN(S(=O)(=O)c2ccccc2C(F)(F)F)CC1	55[inhibitor]	n	n	n	n	n	n	n
O=C(Nc1ccccc1F)C1CC1c1ccccc1 (stereo unspecified)	n	n	n	n	n	x	x	x
Cn1c(=O)n(C)c2cc(S(=O)(=O)NCCO)ccc21	n	n	n	n	n	x	x	x

Compound activity deposited in PubChem BioAssay by several laboratories.
